# Among all 2,300 compounds or so, about 790 (34%) were called active. No rule for the calls is given here. The list shows a part of the results. Entries with a potency or affinity are not part of this list.
# Assay: THP-1 cell cytotoxicity, dose response, cytotoxicity control for non-replicating M. tuberculosis project (AID 489025)
# Conditions: THP-1 cell viability; series mostly up to 40 µM
row,SMILES,outcome
1,CC1COC(=O)C(NNc2ccc(Cl)c(Cl)c2)=N1 (stereo unspecified),inactive
2,S=c1c2c(nc3nc[nH]n13)CCC2,inactive
3,O=C(Cc1ccc(Cl)cc1)OCC(=O)c1ccc[nH]1,inactive
4,Cc1cccc(OC(=O)c2sc3ncn(C)c(=O)c3c2C)c1,inactive
5,Cc1ccccc1NC(=O)c1nc[nH]c1C(=O)NCc1ccccc1,inactive
6,O=[N+]([O-])c1ccc(CN2CCN(c3ccc(Cl)cc3)CC2)o1,inactive
7,O=C(c1ccc([N+](=O)[O-])o1)N1CCN(Cc2ccccc2)CC1,inactive
8,Cc1cccc(CC(=O)NCC2CCCCC2)c1,inactive
9,COc1ccc2c(c1)C(=C(C#N)C#N)C(=O)N2CCc1ccccc1,inactive
10,CSc1nc2ccc(NC(=O)C3CC(=O)N(Cc4ccccc4)C3)cc2s1 (stereo unspecified),inactive
11,CCc1ccc(OCC(=O)c2c(O)c3ccccc3oc2=O)cc1,inactive
12,O=C(CCC1CCCCC1)NCc1cccs1,inactive
13,CCCn1nnc(NC(=O)COc2ccc(CC)cc2)n1,inactive
14,COc1cc(/C=N/Nc2ccc(Cl)c(C(=O)O)c2)ccc1OC(=O)c1cccs1,inactive
15,COc1ccc(-c2nc(C=O)cs2)cc1,inactive
16,Cc1cc(Br)ccc1OCCCCN1CCC(C)CC1,inactive
17,CCOC(=O)COc1ccc2c3c(c(=O)oc2c1C)CCC3,inactive
18,CCOC(=O)COc1cc([N+](=O)[O-])cc2cccnc12,inactive
19,O=C(NCc1ccco1)c1nc2ccccc2s1,inactive
20,O=Cc1c(NCc2ccco2)nc2ccccn2c1=O,inactive
21,O=C(c1nnc(-c2ccc(Cl)cc2)o1)C1CCCC1,inactive
22,CC1(c2nnc(Cc3ccccc3)o2)CC(c2ccccc2[N+](=O)[O-])=NO1 (stereo unspecified),inactive
23,CCc1nnc(N/N=C/c2ccc(-c3ccc([N+](=O)[O-])cc3)o2)n1N,inactive
24,O=C(CCNc1cccc(F)c1)c1cccc([N+](=O)[O-])c1,inactive
25,COC(=O)c1cccc(NC(=O)COc2cccc([N+](=O)[O-])c2)c1,inactive
26,CCCCCCCC(=O)N/N=C/c1ccc([N+](=O)[O-])o1,inactive

row,SMILES,outcome
1,CC1Cc2ccccc2N1C(=O)COC(=O)c1ccc(Cl)nc1 (stereo unspecified),inactive
2,O=C(COC(=O)c1ccc(Br)o1)NCCCc1ccccc1,inactive
3,COC(=O)CCSCc1cn2cc(Cl)ccc2n1,inactive
4,CCC1CCc2sc(C(=O)NNC(=O)c3ccncc3)cc2C1 (stereo unspecified),inactive
5,Cc1ccc(NCCC(=O)c2cccs2)cc1C,inactive
6,COc1ccc(N=N/C(=C\O)C(=O)c2cccs2)cc1,inactive
7,Sc1oc(-c2ccccc2)cc1C=Nc1ccccc1,inactive
8,CCOC(=O)COc1ccc(C2CC(C)=NN2c2ccccc2)cc1 (stereo unspecified),inactive
9,COc1ccc(C2=NOC(COC(=O)c3ccc4ccccc4n3)C2)cc1 (stereo unspecified),inactive
10,CCCCOc1ccc(NC(=O)CN2CCN(Cc3ccccc3)CC2)cc1,inactive
11,O=C(COC(=O)C1CC2C=CC1C2)Nc1ccccc1 (stereo unspecified),inactive
12,Cc1cc(C)n2[nH]c(=O)c(N=Nc3cccc(C(F)(F)F)c3)c2n1,inactive
13,CCOC(=O)/C=C1\Nc2ccccc2OC1=O,inactive
14,Cn1c(SCCOc2cccc(Cl)c2)nnc1-c1ccncc1,inactive
15,Clc1ccc(OCCCCN2CCc3ccccc3C2)cc1,inactive
16,O=C(COC(=O)CCc1c[nH]c2ccccc12)Nc1cc([N+](=O)[O-])ccc1Cl,inactive
17,O=C(CCCSc1nc2ccccc2s1)NCc1ccco1,inactive
18,c1ccc(Cn2c(SCCN3CCOCC3)nnc2-c2cccnc2)cc1,inactive
19,O=C(O)CCCCCN1C(=O)CSC1=S,inactive
20,COc1ccc(CN=C2NN=C(c3ccc(Cl)cc3)CS2)cc1,inactive
21,O=C(O)c1ccc(CN2C(=O)CSC2=S)cc1,inactive
22,CCOc1ccc(OCC(=O)Nc2nccs2)cc1,inactive
23,CCOc1ccc2ccccc2c1/C=N/NC(=O)c1ccncc1,inactive
24,COc1ccc(NC(=O)Nc2ccc(O)c3ccccc23)cc1,inactive
25,O=C(CCSc1ccc(Cl)cc1)Nc1cccnc1,inactive
26,COc1ccc(C(=O)OCn2nnc3ccccc3c2=O)cc1,inactive

row,SMILES,outcome
1,Cc1ccc(C(=O)N/N=C/c2cccc3ccccc23)cn1,inactive
2,CCOC(=O)C1CCN(CCCSc2ccc(Cl)cc2)CC1,inactive
3,C/C(=N\NC(=O)c1cccc(Cl)c1)C1C(=O)c2ccccc2C1=O,inactive
4,C/C(=N/NC(=O)c1cccc(C)c1)c1c(O)cc(C)oc1=O,inactive
5,O=C(CCc1ccccc1)NC1C2CC3CC(C2)CC1C3 (stereo unspecified),inactive
6,C/C(=N\NC(=O)c1ccncc1)c1cc2ccccc2oc1=O,inactive
7,Cc1ccccc1C(=O)NN1CC(C(=O)OCc2ccc(Cl)c(Cl)c2)CC1=O (stereo unspecified),inactive
8,CSc1ccccc1C(=O)NCc1ccc(S(N)(=O)=O)cc1,inactive
9,O=C(COc1ccc(Cl)cc1)OCC(=O)N1CCCc2ccccc21,inactive
10,CNC(=O)c1[nH]cnc1C(=O)Nc1ccc(Cl)cc1,inactive
11,O=C(Nc1cccnc1)c1cc(Cl)ccc1Cl,inactive
12,CN1/C(=C\C(=O)COC(=O)c2ccc([N+](=O)[O-])o2)C(C)(C)c2ccccc21,inactive
13,CN1/C(=C\C(=O)COC(=O)C2COc3ccccc3O2)C(C)(C)c2ccccc21 (stereo unspecified),inactive
14,O=C(OCc1ccc(Cl)c(Cl)c1)c1ccccn1,inactive
15,O=C(Oc1cccnc1)c1ccc(Cl)c(Cl)c1,inactive
16,CC(C)c1ccc(OCC(=O)NNC(=O)c2cnccn2)cc1,inactive
17,NNC(=O)CNC(=O)C12CC3CC(CC(C3)C1)C2,inactive
18,O=C(NCc1ccc(F)cc1)c1cnccn1,inactive
19,O=C(OCC(=O)C12CC3CC(CC(C3)C1)C2)c1ccccn1,inactive
20,Nc1c(C(=O)NC2CCCCC2)nsc1C(=O)OCC(=O)NC1CCCCC1,inactive
21,COC(=O)COc1ccc(S(=O)(=O)NCc2ccc3c(c2)OCO3)cc1,inactive
22,COC(=O)CCCC(=O)N1CCCC(C(=O)c2ccc(-c3ccccc3)cc2)C1 (stereo unspecified),inactive
23,N#Cc1ccc(CSc2nnc(-c3cccnc3)o2)cc1,inactive
24,O=C(COC(=O)CCC(=O)c1ccc(F)cc1)Nc1ccccc1,inactive
